Assay outcomes as filed in PubChem BioAssay.
LEDGF integ inh = blocks HIV-1 LEDGF/p75-dependent DNA integration; AID 743269; 370,000 tested, 0.64% active; TR-FRET IN-LEDGF/p75 DNA integration, Eu/Cy5; inhibition, % at 3.7 µM;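 active means inhibition above the screen-wide mean plus 3 SD, cut at about 13% in these data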;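 further: signal is the Cy5 over europium emission ratio at 671 and 618 nm; 0% = plate median of compound wells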
TCR CD3 inh = inhibitors of human TCR-CD3 interaction; TAMRA-labeled TCR probe fluorescence, biochemical; inhibition, % at 9.4 µM; 360,000 tested, 0.37% active; AID 651800; in the data active means inhibition above about 19%;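 further: recombinant mutant TCR 2C K166C tagged with TAMRA read by polarization; 0% = receptor in buffer alone and 100% = receptor with positive control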
UHRF1 MBD2 ctr = blocks human UHRF1 binding to methylated DNA; Q96T88; UHRF1 binding to methylated oligo, TR-FRET; inhibition, % at 4.4 µM; 370,000 tested, 0.75% active; in the data active means inhibition above about 21%;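 further: UHRF1 SRA domain binding a hemimethylated CpG hairpin DNA probe; 0% = median of test compound wells and 100% = reference inhibitor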
MBD2 inh = blocks human MBD2 binding to methylated DNA | Q9UBB5 | TR-FRET, MBD2 binding to methylated oligonucleotide | inhibition, % at 4.4 µM | 370,000 tested, 0.31% active | AID 686964; in the data active means inhibition above about 13%
Target sequence (Q9UBB5 whole entry, looked up): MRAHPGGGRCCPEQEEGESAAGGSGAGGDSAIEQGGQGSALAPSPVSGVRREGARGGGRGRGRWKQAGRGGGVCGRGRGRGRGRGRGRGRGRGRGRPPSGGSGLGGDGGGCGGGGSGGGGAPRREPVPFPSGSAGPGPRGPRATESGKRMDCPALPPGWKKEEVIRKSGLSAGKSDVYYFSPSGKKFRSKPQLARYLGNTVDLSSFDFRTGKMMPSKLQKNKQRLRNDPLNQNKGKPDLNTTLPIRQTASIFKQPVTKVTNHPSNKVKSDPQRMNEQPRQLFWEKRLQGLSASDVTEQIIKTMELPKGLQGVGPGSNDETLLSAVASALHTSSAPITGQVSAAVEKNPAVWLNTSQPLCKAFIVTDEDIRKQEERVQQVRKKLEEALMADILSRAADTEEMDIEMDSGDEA
Rin1 Abl inh = human Rin1-Abl interaction inhibition. P00519+Q13671. TR-FRET Rin1/Abl binding, biochemical. inhibition, % at 7.35 µM. 360,000 tested, 0.4% active. AID 588664; in the data active means inhibition above about 5%, passing the limit was not always enough
Starred values were filed as active, the others as inactive. The list is not random: actives were taken first. Their share in the collection is about 2%.

What do the screens show for `O=S(=O)(c1ccc(Cl)nc1)N1CCc2ccccc21`?
LEDGF integ inh: 1; TCR CD3 inh: -6; UHRF1 MBD2 ctr: 42*; MBD2 inh: 2; Rin1 Abl inh: -3

What do the screens show for `CC(C)n1nc(C(=O)Nc2nc3ccccc3[nH]2)c2ccccc2c1=O`?
LEDGF integ inh: -4; TCR CD3 inh: -7; UHRF1 MBD2 ctr: 98*; MBD2 inh: 3; Rin1 Abl inh: 0

How did C[C@@H]1CN([C@H](C)CO)C(=O)c2cc(Br)cnc2O[C@H]1CN(C)Cc1ccccc1 do in these assays?
LEDGF integ inh: -5; TCR CD3 inh: 3; UHRF1 MBD2 ctr: 2; MBD2 inh: 1; Rin1 Abl inh: -2

How did CN(CCO)c1cccc2c1S(=O)(=O)N[C@@H](Cc1ccccc1)CO2 do in these assays?
LEDGF integ inh: -5; TCR CD3 inh: -1; UHRF1 MBD2 ctr: 1; MBD2 inh: -3

What do the screens show for `CCOC(=O)C1(CCOC)CCN(C(=O)c2ccccc2-c2cccc(C)c2)CC1`?
LEDGF integ inh: 1; TCR CD3 inh: 2; UHRF1 MBD2 ctr: 23*; MBD2 inh: 4; Rin1 Abl inh: 1

How did O=S1(=O)c2ccc(Br)cc2OC[C@H](Cc2ccccc2)N1Cc1cn(Cc2ccc(Cl)cc2)nn1 do in these assays?
LEDGF integ inh: 0; UHRF1 MBD2 ctr: -2; MBD2 inh: 2

What do the screens show for `COC(=O)COc1coc(CN2CCN(c3cccc(Cl)c3)CC2)cc1=O`?
LEDGF integ inh: 7; TCR CD3 inh: -1; UHRF1 MBD2 ctr: 21*; MBD2 inh: 5; Rin1 Abl inh: -1

Results for C[C@@H]1C=CCCO[C@]12C(=O)N(CC1CC1)c1ccccc12 ?
LEDGF integ inh: 2; TCR CD3 inh: 4; UHRF1 MBD2 ctr: -1; MBD2 inh: -1

Results for CCCCN1C(=O)N(C)C2C1N(C)C(=O)N2CCCC (stereo not drawn) ?
LEDGF integ inh: 1; TCR CD3 inh: 4; UHRF1 MBD2 ctr: 2; MBD2 inh: -2; Rin1 Abl inh: 4

Results for O=C(Nc1ccccc1N1CCOCC1)c1cnccn1 ?
LEDGF integ inh: 4; TCR CD3 inh: -1; UHRF1 MBD2 ctr: 37*; MBD2 inh: -2; Rin1 Abl inh: -3

How did COc1ccc(/C=N\NC(=O)c2ccccc2Br)cc1COc1ccccc1 do in these assays?
LEDGF integ inh: 2; TCR CD3 inh: 0; UHRF1 MBD2 ctr: 2; MBD2 inh: 0; Rin1 Abl inh: -2

Results for CC(=O)N1CCN(c2ccc(NCc3ccc(Br)o3)cc2)CC1 ?
LEDGF integ inh: 28*; TCR CD3 inh: 3; UHRF1 MBD2 ctr: -3; MBD2 inh: -5; Rin1 Abl inh: -2

How did CCOC(=O)CC[C@H]1CC[C@]2(CCCN(S(=O)(=O)C3CCCCC3)C2)O1 do in these assays?
LEDGF integ inh: 4; UHRF1 MBD2 ctr: 42*; MBD2 inh: -3

What do the screens show for `O=C(O)C1=NN(c2cc(Cl)c(S(=O)(=O)O)cc2Cl)C(=O)C1`?
LEDGF integ inh: 11; TCR CD3 inh: 8; UHRF1 MBD2 ctr: 31*; MBD2 inh: 7; Rin1 Abl inh: 8

How did Cc1ccc(NS(=O)(=O)c2ccc(NC(=O)CSc3ccc(Cl)cc3)cc2)c(C)c1 do in these assays?
LEDGF integ inh: 3; TCR CD3 inh: 23*; UHRF1 MBD2 ctr: 4; MBD2 inh: -1; Rin1 Abl inh: 1

Results for COC(=O)C1=C(C)N(Cc2ccc(OC)cc2)C(=O)C1 ?
LEDGF integ inh: 4; TCR CD3 inh: -5; UHRF1 MBD2 ctr: 3; MBD2 inh: 2; Rin1 Abl inh: -3

What do the screens show for `CCNC(=S)N/N=C(\C)c1cccc(C(F)(F)F)c1`?
LEDGF integ inh: 5; TCR CD3 inh: 6; UHRF1 MBD2 ctr: 36*; MBD2 inh: -6; Rin1 Abl inh: 1

What do the screens show for `COc1ccc(C(=O)NC2CC2)cc1OC1CCN(Cc2ccc(F)cc2Cl)CC1`?
LEDGF integ inh: 9; TCR CD3 inh: 16; UHRF1 MBD2 ctr: 29*; MBD2 inh: 9; Rin1 Abl inh: -4

Results for COC(=O)c1ccc(C(=O)O)nc1 ?
LEDGF integ inh: 6; TCR CD3 inh: 5; UHRF1 MBD2 ctr: 22*; MBD2 inh: 0; Rin1 Abl inh: 5

What do the screens show for `COC(=O)CC1OCC=C2CN3CCC45C6=CC(=O)C(=O)C([N+](=O)[O-])=C6NC4C1C2CC35` (stereo not drawn)?
LEDGF integ inh: -3; TCR CD3 inh: 8; UHRF1 MBD2 ctr: 20; MBD2 inh: 16*; Rin1 Abl inh: 6

What do the screens show for `O=C1C(NS(=O)(=O)c2ccc(Br)cc2)=C(N2CCCCC2)C(=O)c2ccccc21`?
LEDGF integ inh: -5; TCR CD3 inh: -2; UHRF1 MBD2 ctr: -7; MBD2 inh: -8; Rin1 Abl inh: 1

Results for COc1ccc(/C=C/C(=O)Nc2ccccc2)cc1S(=O)(=O)N1CCOCC1 ?
LEDGF integ inh: 3; TCR CD3 inh: 2; UHRF1 MBD2 ctr: -1; MBD2 inh: -4; Rin1 Abl inh: -1

What do the screens show for `Cc1ccccc1N(C)C(=O)C1CCCN(c2ncnc3c2nc2n3CCCCC2)C1` (stereo not drawn)?
LEDGF integ inh: -2; TCR CD3 inh: -1; UHRF1 MBD2 ctr: 0; MBD2 inh: -4; Rin1 Abl inh: -2

What do the screens show for `CCCC(O)(c1ccc(CC)cc1)C(CN1CCOCC1)c1ccccc1` (stereo not drawn)?
LEDGF integ inh: -2; TCR CD3 inh: 6; UHRF1 MBD2 ctr: -1; MBD2 inh: 3; Rin1 Abl inh: 7

How did CC1(C(=O)NS(=O)(=O)c2ccccc2OC(F)(F)F)CCN1C(=O)c1ccco1 (stereo not drawn) do in these assays?
LEDGF integ inh: 0; TCR CD3 inh: 1; UHRF1 MBD2 ctr: 1; MBD2 inh: -5; Rin1 Abl inh: -5

How did Cc1cccc2c(N)c3c(nc12)CCCC3 (tested in a mixture with another compound) do in these assays?
LEDGF integ inh: 0; TCR CD3 inh: -3; UHRF1 MBD2 ctr: 4; MBD2 inh: -3; Rin1 Abl inh: 0

How did Cc1cc(C)cc(NC(=O)c2cccc(NC3=NC4CS(=O)(=O)CC4S3)c2)c1 (stereo not drawn) do in these assays?
LEDGF integ inh: 0; TCR CD3 inh: 0; UHRF1 MBD2 ctr: 1; MBD2 inh: -1; Rin1 Abl inh: 0

Results for CCCCc1c(Cc2cccc(F)c2)ncn1CCc1ccccc1OC ?
LEDGF integ inh: 10; TCR CD3 inh: 3; UHRF1 MBD2 ctr: 21*; MBD2 inh: 5

How did O=[N+]([O-])c1ccccc1Oc1ccc(S(=O)(=O)N2CCOCC2)cc1 do in these assays?
LEDGF integ inh: -5; TCR CD3 inh: 2; UHRF1 MBD2 ctr: 4; MBD2 inh: 1; Rin1 Abl inh: 2

Results for COc1ccccc1C(=O)NCc1n[nH]c(=S)n1Cc1ccccc1 ?
LEDGF integ inh: -3; TCR CD3 inh: -1; UHRF1 MBD2 ctr: 44*; MBD2 inh: 8; Rin1 Abl inh: 1

What do the screens show for `CC(=O)Nc1ccc(S(=O)(=O)N2CCC(C(=O)Nc3nccs3)CC2)cc1`?
LEDGF integ inh: 1; TCR CD3 inh: 6; UHRF1 MBD2 ctr: -3; MBD2 inh: 2; Rin1 Abl inh: 2

Results for CC1(C)CC(=O)C2=C(C1)N(CC1CCCO1)C(=O)NC2(C(F)(F)F)C(F)(F)F (stereo not drawn) ?
LEDGF integ inh: 0; TCR CD3 inh: 2; UHRF1 MBD2 ctr: 23*; MBD2 inh: 11; Rin1 Abl inh: 0
